Bioassay records as filed in PubChem BioAssay.
Compounds with a hit are over-represented: about 7.7% of the library has one in this group of screens.
Tb PYK inh: inhibitors of Trypanosoma brucei pyruvate kinase; Potency, µM (highest dose often 76.8 µM), for inactives: at the highest dose activity, negative = inhibition, actives largely listed as inhibitors; AID 624173; Q57TT1; 410,000 compounds, 0.12% hits; TbPYK enzyme, Kinase-Glo Plus ATP luminescence, 45 min; note: potency is the fitted concentration of half-maximal effect; nearly all actives have a fitted effect of over 50% in size
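In this concentration-response screen, enzyme-free wells defined baseline while DMSO plates tracked drift. Each reaction combined TbPYK, substrate, compound and 130 uM ADP for 45 min at room temperature. Kinase-Glo Plus luminescence gave the signal.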
RE007 growth inh: less growth of the S. pombe RE007 Vpr strain | 360,000 compounds, 0.21% hits | Potency, µM (titrated, usually from 92.2 µM), inactives show at the highest dose activity change, negative = less growth, hits mostly inhibitors | S. pombe RE007 Vpr strain, BacTiter-Glo ATP luminescence, 24 h | AID 651644; active = well fitted falling curve with a large enough effect; inconclusive = small, poorly fitted or top-dose-only effect; inactive = no such curve, though single readings can be large or run the other way; note: potency is the fitted concentration of half-maximal effect; nearly all actives have a fitted effect of over 50% in size
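Fission yeast RE007 carrying one integrated HIV-1 vpr copy, seeded at OD 0.01 in PMG+AL medium with 23 nL pinned compound. Grown 24 h at 30 degrees; viability read by BacTiter-Glo luminescence after 5 min.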
Sm TGR inh: inhibitors of Schistosoma mansoni thioredoxin glutathione reductase; Q962Y6; purified TGR, DTNB reduction, TNB absorbance 405 nm; Potency, µM (highest dose often 114 µM), for inactives: at the top dose activity change, negative = inhibition, usual class: inhibitors; 360,000 compounds, 3% hits; note: potency is the fitted concentration of half-maximal effect; nearly all actives have a fitted effect of over 60% in size
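TGR 20 nM + NADPH 100 uM (dispensed conc.), cpd preinc 15 min RT; start with NADPH (500 uM addition) then DTNB (15 mM addition). Kinetic TNB absorbance, 405 nm filter. Four-parameter Hill fit across titration.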
FBPA Giardia inh: Giardia lamblia aldolase inhibition; A8B2U2; purified Giardia FBPA; Potency, µM (titrated, usually from 59.6 µM), inactives show at the top dose activity, negative = inhibition, hits mostly inhibitors; 290,000 compounds, 0.71% hits; note: potency is the fitted concentration of half-maximal effect; nearly all actives have a fitted effect of over 55% in size
Target sequence (A8B2U2 whole entry, looked up): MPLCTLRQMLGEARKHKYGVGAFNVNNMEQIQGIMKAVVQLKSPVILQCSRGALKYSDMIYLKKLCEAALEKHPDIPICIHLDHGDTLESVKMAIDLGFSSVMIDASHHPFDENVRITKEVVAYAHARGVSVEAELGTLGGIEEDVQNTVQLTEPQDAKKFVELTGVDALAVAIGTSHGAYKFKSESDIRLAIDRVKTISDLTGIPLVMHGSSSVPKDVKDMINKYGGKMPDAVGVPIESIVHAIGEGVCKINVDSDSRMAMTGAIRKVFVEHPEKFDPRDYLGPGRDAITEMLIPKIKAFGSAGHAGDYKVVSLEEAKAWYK
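Giardia FBPA (40 nM reagent) was preincubated 10 min at RT with compound (up to 57.5 uM final), then substrate plus GAPDH/TPI/NAD/arsenate coupling system with diaphorase/resazurin was added; resorufin fluorescence (525/598 nm) was read after 20 min.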
HCMV inh: blocks human cytomegalovirus replication; HFF cells, HCMV-luciferase reporter, 72 h; stronger effect = lower value; activity change, negative = inhibition, % at 57.5 µM; 410,000 compounds, 4.5% hits; in the data active = activity change below about -60%; inconclusive = no clear call, values can overlap the other calls; inactive = above about -39%
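Compounds were evaluated in HFFs infected with an HCMV luciferase reporter virus (MOI 1 PFU/cell). Luciferase in lysates collected 72 h post infection served as the replication measure.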
FMDV inh: antivirals against foot and mouth disease virus. FMDV antiviral cell-based qHTS. Potency, µM (highest dose often 57.9 µM), inactives show at the highest dose activity change, negative = inhibition, actives largely listed as inhibitors. 410,000 compounds, 1.2% hits. AID 1159524; calls by dose curve; tested in HEK293T cells; note: read-out not given here; potency is the fitted concentration of half-maximal effect; nearly all actives have a fitted effect of over 45% in size
* = called active by the depositor; ? = inconclusive; . = no result given; [ ] = another dose, or the depositor's remark. Unless noted, calls come from the whole dose curve; as a rule, active = well fitted curve in the direction sought with a large enough effect; inconclusive = small, poorly fitted or top-dose-only effect, or another doubt; inactive = no such curve, though single readings can be large; an effect the other way counts as inactive or inconclusive. % is set by controls: 0 for no effect and ±100 for the full control effect.

SMILES | Tb PYK inh | RE007 growth inh | Sm TGR inh | FBPA Giardia inh | HCMV inh | FMDV inh
CNc1ccccc1C(C)(C)c1cc(-c2cccc(Br)c2)no1 | -6% | -5% | 1% | -20% | ? | ?
CC(C)NC(=S)N/N=C1\CCCCc2ccccc21 | -4% | -10% | -20% | 7% | ? | -12%
CN(C)c1cccc(Nc2cc3[nH]c(-c4cccc(F)c4)cc3cn2)c1 | . | . | . | . | -26 | .
O=c1oc2cc(O)ccc2s1 | 3% | 0% | -9% | -4% | 31 | -16%
O=C(NC(NNc1ccc([N+](=O)[O-])cc1)(C(F)(F)F)C(F)(F)F)c1ccc(F)cc1 | 5% | -10% | 32µM* | -10% | 15 | ?
Nc1nnc(-c2ccncc2)s1 | -8% | 0% | 8% | -2% | -28 | 8%
Clc1cccc(-n2ncc3c(NCCCn4ccnc4)ncnc32)c1 | 0% | . | 4% | . | 59 | 40%
S=C(NCC1CCCO1)NC1CCCCC1 (stereo not given) | -6% | 7% | 12% | -8% | -1 | 10%
CCN(c1ccccc1)S(=O)(=O)c1cc(NC(=O)Nc2ccccc2C#N)ccc1Cl | 0% | -2% | -10% | 1% | -68* | ?
CN(C)/C=C1\N=C(c2ccccc2)OC1=O | 4% | -13% | 3% | 0% | -22 | 20%
Cc1cc2cc(CNC(=S)NC3CCCCC3)ccc2[nH]1 | 2% | -2% | 15% | 1% | -63* | 11%
CCOc1ccc(NC(=O)c2oc3ccccc3c2NC(=O)Cc2ccc(F)cc2)cc1 | -3% | . | -6% | . | -16 | -3%
Cc1cc(C)c(NC(=O)c2cc3c(=O)n4ccccc4nc3n2C)c(C)c1 | 4% | . | 3% | . | -79* | ?
CN(C)S(=O)(=O)N(CC(=O)NCCSc1ccccc1)c1ccccc1 | -7% | . | 0% | . | 4 | 9%
Cc1ccc(CN2CCN(C3CCN(C(=O)OC(C)(C)C)CC3)C(=O)C2=O)cc1 | 0% | . | -7% | . | 10 | -8%
CN(Cc1ccccc1)C(=S)NC(=O)c1ccccc1 | -22% | 1% | 2% | -21% | 7 | 3%
Cc1ccsc1/C=C1/NC(=O)N(Cc2ccc(F)cc2)C1=O | 4% | -4% | . | 1% | -25 | -8%
C=CC[C@@H]1C=C[C@@H](O/N=C\[C@@H](OC)[C@H](C)/C=C\CC(=O)OC)[C@@H](CO)O1 | . | . | . | 0%[12.9 µM] | . | .
CCOc1ccc(C(=O)c2cn(CC(=O)Nc3ccc(F)c(F)c3)c3cc4c(cc3c2=O)OCCO4)cc1 | 6% | . | -9% | . | -6 | -7%
O=C(O)c1cc(NC(=O)c2ccc([N+](=O)[O-])cc2)cc(NC(=O)c2ccc([N+](=O)[O-])cc2)c1 | 6% | 1% | -7% | 0% | -30 | -10%
O=C(N/N=C/c1c(O)ccc2ccccc12)c1ccc(CO)nc1 | -1% | -17% | -20% | -5% | -99* | -11%
Cc1ccc(-c2nnnn2-c2ccc(C)cc2)cc1 | -4% | -2% | 10% | -7% | 12 | -10%
COC(=O)c1ccccc1-c1c2ccc(=N)cc-2oc2cc(N)ccc12 | ? | -15% | -4% | . | -97* | 0%
O=C(O)C1C2C=CC(O2)C1C(=O)NCc1ccc(Cl)cc1 (stereo not given) | -4% | 35µM* | 5% | 3% | 3 | ?
COc1ccc(C(=O)CCS(=O)(=O)c2ccc(C)cc2)cc1 | 4% | -23% | 1µM* | 13% | ? | -21%
SMILES | Tb PYK inh | RE007 growth inh | Sm TGR inh | FBPA Giardia inh | HCMV inh | FMDV inh
O=C(NC1CC1)C1CCN(S(=O)(=O)c2ccc(Cl)c([N+](=O)[O-])c2)CC1 | 0% | 0% | ? | . | -103* | ?
O=C(Nc1ccn2ccnc2n1)c1ccccc1C(F)(F)F | . | . | . | . | -13 | .
O=C(NCc1ccccc1F)c1ccc2c(c1)OCO2 | -3% | 6% | 8% | -1% | 23 | 35%
Cc1ccc(C2=CC(c3ccc(N(C)C)cc3)n3nnnc3N2)cc1 (stereo not given) | -1% | -8% | ? | -11% | -76* | -9%
Cc1ccc(OCC(=O)c2cc(C)n(CC(F)(F)F)c2C)c([N+](=O)[O-])n1 | -6% | 0% | -26% | -1% | -30 | -22%
CCCCN(c1ccccc1)c1ncnc(N)c1[N+](=O)[O-] | -13% | 0% | -19% | 11% | -102* | -19%
Oc1ccc(N=Cc2ccc(OCc3ccccc3)cc2)cc1 | -23% | -1% | 4µM* | 20µM* | -19 | 85%
C[C@@H]1CN([C@H](C)CO)C(=O)c2cc(NC(=O)Nc3ccc(C(F)(F)F)cc3)ccc2O[C@H]1CN(C)S(=O)(=O)c1ccc(Cl)cc1 | 4% | 7% | . | . | -76* | -21%
Cc1nn(-c2ccccc2)c(N)c1Sc1cccc([N+](=O)[O-])c1 | ? | -4% | -4% | -14% | -76* | ?
CCOC(=O)c1cccn1C1C(=O)N(Cc2ccc(Cl)nc2)c2ccc(F)cc21 (stereo not given) | . | . | . | . | 9 | .
CCOC(=O)C1CCN(C(c2cccs2)c2sc3nc(C)nn3c2O)CC1 (stereo not given) | -7% | 5% | -7% | 0% | -62* | -12%
COc1ccc(C(C)=O)cc1CSc1nnc(Nc2ccc(C)cc2)s1 | 1% | -8% | -7% | -14% | -61* | 0%
COc1ccccc1C(=O)NC(=S)Nc1ccc(NC(=O)c2ccco2)cc1 | -3% | -2% | 2% | 1% | -75* | -2%
O=C(/C=C/c1ccco1)Nc1ccc(Oc2ccc(Cl)cc2)cc1 | -4% | ? | -36% | -8% | -68* | ?
CCCc1ccc(-c2cc(NC(=O)Cc3c(C)[nH]c4ccccc34)ccc2N(C)c2cccnc2)cc1 | . | . | . | . | 50 | .
COc1ccc(CN2CCc3nc(SCC(=O)Nc4cc(C)cc(C)c4)[nH]c(=O)c3C2)cc1 | 2% | . | 2% | . | 9 | -16%
CC(C)(C)S(=O)N1C[C@@H]2CC(=O)C(c3ccccc3)=C2[C@H]1CCO (stereo not given in full) | . | . | . | . | 16 | .
O=C(N/N=C/c1ccc[nH]1)c1ccccc1OCc1ccc(F)cc1 | 2% | 1% | 5% | -6% | ? | -22%
COc1ccc(/C=C/C(=O)NCCSCc2ccco2)cc1OC | 2% | 2% | 10µM* | 0% | -26 | 7%
O=C(NCCCN1CCOCC1)C(=O)N/N=C/c1c2ccccc2cc2ccccc12 | -7% | -20% | 2% | -7% | -93* | -16%
